This is one part of a sample in which hits are shown more often than they occur.
TbPYK inhibitor: inhibitors of Trypanosoma brucei pyruvate kinase; Q57TT1; TbPYK enzyme, Kinase-Glo Plus ATP luminescence, 45 min; Potency, µM (top dose mostly 76.8 µM), for inactives: at the top dose activity, negative = inhibition, hits mostly inhibitors; 410,000 compounds, 0.12% hits; active = well fitted curve in the direction sought with a large enough effect; inconclusive = small, poorly fitted or top-dose-only effect, or another doubt; inactive = no such curve, though single readings can be large; an effect the other way counts as inactive or inconclusive; note: potency is the fitted concentration of half-maximal effect; % is set by controls: 0 for no effect and ±100 for the full control effect; nearly all actives have a fitted effect of over 50% in size
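Enzyme and substrate buffer are dispensed first and compound is pin-transferred. ADP at 130 uM final then starts the reaction, which runs 45 min at room temperature. Detection reagent is added for 10 min before luminescence is imaged.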
Shiga toxin inh: blocks Shiga toxin action in Vero cells; Vero cells, Shiga toxin protein synthesis inhibition reporter; inhibition, % at 38.7 µM; 290,000 compounds, 9.2% hits; in the data active = inhibition mostly above about 28%, no sharp cut-off; inactive = mostly below about 43%; note: 0% is about no effect
LmPK inhibitor: LmPK (Leishmania mexicana) enzyme inhibition; purified LmPK, Kinase-Glo ATP luminescence, 1 h; Q27686; Potency, µM (titrated, usually from 57.5 µM), without a hit: at the highest dose activity change, negative = inhibition, usual class: inhibitors; AID 1721; 290,000 compounds, 0.37% hits; active = well fitted curve in the direction sought with a large enough effect; inconclusive = small, poorly fitted or top-dose-only effect, or another doubt; inactive = no such curve, though single readings can be large; an effect the other way counts as inactive or inconclusive; note: potency is the fitted concentration of half-maximal effect; % is set by controls: 0 for no effect and ±100 for the full control effect
Target sequence (Q27686 whole entry, looked up): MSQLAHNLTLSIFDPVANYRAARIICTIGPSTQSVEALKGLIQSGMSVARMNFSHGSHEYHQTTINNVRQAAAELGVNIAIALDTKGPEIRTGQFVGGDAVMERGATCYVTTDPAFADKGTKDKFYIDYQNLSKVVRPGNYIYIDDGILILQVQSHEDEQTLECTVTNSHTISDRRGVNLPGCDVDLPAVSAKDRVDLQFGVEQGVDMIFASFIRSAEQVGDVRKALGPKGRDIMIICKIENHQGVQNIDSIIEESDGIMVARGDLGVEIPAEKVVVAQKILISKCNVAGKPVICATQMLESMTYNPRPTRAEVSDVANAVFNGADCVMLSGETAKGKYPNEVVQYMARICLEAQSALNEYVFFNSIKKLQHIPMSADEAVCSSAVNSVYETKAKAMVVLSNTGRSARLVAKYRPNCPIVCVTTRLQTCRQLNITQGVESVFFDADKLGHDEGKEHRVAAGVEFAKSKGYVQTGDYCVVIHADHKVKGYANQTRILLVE
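Kinase-Glo luminescence read after 1 h RT reaction of 0.1 nM LmPK with 0.5 mM PEP and 0.1 mM ADP. Activity scaled between uninhibited and enzyme-free controls.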
NS1 function inh: inhibitors of influenza NS1 protein function | Potency, µM (highest dose often 46.1 µM), inactives show at the top dose activity, positive = more growth | 270,000 compounds, 0.4% hits; note: potency is the fitted concentration of half-maximal effect; actives are rising curves; nearly all actives have a fitted effect of over 50% in size
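OD600 was taken as the measure of yeast growth restored by compound in an NS1-expressing S. cerevisiae strain. Cells had been washed out of glucose medium and diluted 1:100 into galactose -URA medium, pH 6.0.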
CHX counter: counter-screen for Shiga toxin inhibitors: cycloheximide protein synthesis inhibition; cell reporter, cycloheximide protein synthesis inhibition counterscreen; max response, %; 300,000 compounds, 12% hits; AID 2314; in the data active = max response mostly above about 13%, no sharp cut-off; inactive = mostly below about 14%; note: read at 38.3 µM for the half of the compounds with a filed dose; 0% is about no effect
SARS PLpro yeast: inhibitors of SARS-CoV papain-like protease in yeast; S. cerevisiae expressing SARS-CoV PLpro, growth rescue; Potency, µM (series often up to 32.9 µM), for the others: top-dose activity, positive = growth rescue, actives largely listed as activators; 330,000 compounds, 0.19% hits; note: potency is the fitted concentration of half-maximal effect; 0% is about no effect; nearly all actives have a fitted effect of over 55% in size
An asterisk follows results filed as active; ? = inconclusive; nt = no result given. Unless noted, calls come from the whole dose curve.

SMILES | TbPYK inhibitor | Shiga toxin inh | LmPK inhibitor | NS1 function inh | CHX counter | SARS PLpro yeast
Cc1ccc(Cl)cc1N1CCN(C(=O)Cn2ncc3c4ccccc4n(C)c3c2=O)CC1 | -2% | nt | nt | nt | nt | nt
COCCNc1nc(Nc2ccc(F)cc2)c2sccc2n1 | -2% | nt | nt | nt | nt | nt
Cc1ccc2[nH]c3c(=O)n(CC(=O)N(CCN(C)C)Cc4ccccc4)ncc3c2c1 | 3% | nt | nt | nt | nt | nt
O=C(O)COc1cccc2c1CCC=C2CCO/N=C(\c1ccccc1)c1cccnc1 | nt | 1 | nt | nt | -4 | nt
CCOC(=O)c1[nH]c2ccc(OC)cc2c1NC(=O)c1ccccc1C(=O)O | 8% | 64* | -11% | -1% | 35* | 2%
Cc1ccc(CCNC(=O)NC(C)(C)C)cc1 | 1% | 69* | 1% | -3% | 30* | 3%
CNC(=O)c1sc(-c2ccc(Cl)cc2)nc1C | -6% | 112* | -1% | -20% | 53* | nt
O=C(N/N=C/c1ccc2c(c1)OCO2)C(=O)Nc1ccccc1Cl | -8% | 23 | -11% | 14% | -2 | 1%
C/C(=N\Nc1cccc([N+](=O)[O-])c1)c1cc2ccccc2o1 | -8% | 44* | 4% | nt | 40* | 1%
CCOC(=O)C1CCN(C(=O)c2ccc(NC(=O)C3CCCO3)cc2)CC1 (configuration not stated) | 3% | 25 | 2% | 0% | 0 | -13%
COc1ccc(OCCn2cnc3ccccc32)cc1 | -3% | 33* | -3% | -27% | 9.5* | -1%
CCc1ccc(NC(=O)c2sc3nc(C)c(Cl)c(C)c3c2NC(=O)c2ccccc2)cc1 | 6% | nt | nt | nt | nt | nt
CCOC(=O)c1sc2nc(C)n(CC(=O)Nc3cccc(Cl)c3)c(=O)c2c1C | 2% | nt | nt | nt | nt | nt
COc1ccc(C(=O)NCCSC2CCCCC2)cc1 | -4% | 80* | 3% | -2% | 42* | -1%
COc1ccc(NC(=O)N2CCN(C(=O)C(Cc3ccc(F)cc3)NC(C)=O)CC2)cc1 (configuration not stated) | -2% | 35 | 4% | 0% | 9.7* | -1%
Cc1ccc2c(c1)-c1cc(C)nn1C(c1cc(Br)ccc1O)N2 (configuration not stated) | -1% | nt | nt | nt | nt | nt
Cc1cc(C(=O)CSc2nnnn2C)c(C)n1C1CC1 | -7% | 151* | 1% | nt | 56* | 1%
CC(=O)c1ccc(N2CCN(CN3C(=O)CC4(CCCC4)C3=O)CC2)c(F)c1 | -7% | -1 | -1% | -2% | -2 | 2%
Cc1cccc(CSc2nc3c(sc4ccccc43)c(=O)n2CCC(=O)NC(C)C)c1 | 3% | nt | nt | nt | nt | nt
Cc1cc(NC(=O)c2cccc(S(=O)(=O)Nc3cccc(C(=O)O)c3)c2)no1 | 2% | 4 | 3% | 10% | 6 | 8%
c1ccc(-c2cc3nc(NCc4cccs4)nc(NCc4ccc5occc5c4)c3s2)cc1 | -1% | nt | nt | nt | nt | nt
CCn1nc(-c2ccccc2)c(-c2ccccc2)c(C(=O)Nc2ccc(S(N)(=O)=O)cc2)c1=O | -1% | nt | nt | nt | nt | nt
COc1ccccc1OCC(=O)NCC1CCCN(C(=O)c2ccccc2C(C)=O)C1 (configuration not stated) | 3% | 5 | 2% | -4% | -1 | 3%
O=C(CSc1nnc(NC(=O)c2ccco2)s1)NC1CCCC1 | 0% | 1 | -3% | 0% | 1 | -6%
O=C(Cc1ccc(Cl)c(Cl)c1)N1CCOCC1 | 0% | 35* | 3% | 5% | 8 | 5%
SMILES | TbPYK inhibitor | Shiga toxin inh | LmPK inhibitor | NS1 function inh | CHX counter | SARS PLpro yeast
O=C(C1COc2ccccc2O1)N1CCN(c2ccccc2Cl)CC1 (configuration not stated) | -3% | -5 | -1% | nt | -4 | -9%
Cc1cc(NC(c2cccnc2)c2ccc3cccnc3c2O)no1 (configuration not stated) | 26% | -10 | 3% | -125% | -4 | 7.1µM*
COc1ccc2nc(NC(=O)CSc3nnc(C)n3N)sc2c1 | -8% | 51* | -17% | 1% | 35* | 0%
CCOC(=O)c1c(N)sc(C(=O)Nc2ccc3c(c2)OCO3)c1C | -20% | 11 | 5µM* | -43% | 11 | -6%
CC1(C)CC(=O)C=C(c2cccc(O)c2)C1 | -7% | nt | nt | nt | nt | -6%
O=C(OCC(=O)N1CCc2ccccc21)c1ccccc1 | 0% | 118* | -25% | -14% | 43* | 0%
FC(F)(F)c1cccc(NC(=S)NCCc2ccccn2)c1 | -21% | 15 | 1% | -4% | 18 | 4%
